Screening results (PubChem)
CapD inh = CapD enzyme inhibition; purified CapD enzyme, fluorescence intensity read-out; stronger effect = lower value; z-score (concentration not given with the values); hit rate 0.23% among 140,000; AID 492967; in the data active means z-score mostly below about -2.9, no sharp cut-off; inactive means mostly above about -1.9
A number is an active result; ! = not active in a repeat. This excerpt belongs to a sample that is enriched for hits.

Results for O=C(O)Cn1c(O)c(C=Nc2ccccc2)sc1=S ?
CapD inh: -7.4

What do the screens show for `O=c1oc(-c2cc3ccccc3s2)ns1`?
CapD inh: inactive

Results for COc1cc(CC/C(C)=N\O)ccc1OCc1ccc(Cl)cc1Cl ?
CapD inh: inactive

What do the screens show for `CC(=O)Nc1ccc2nc(NC(=O)C(C)(C)C)sc2c1`?
CapD inh: inactive

What do the screens show for `O=C1/C(=C/c2cc([N+](=O)[O-])cc(Br)c2O)SC(=S)N1c1ccc([N+](=O)[O-])cc1`?
CapD inh: inactive

How did COc1ccc(NC(=O)C2C3CCCCC32)cc1 (centres undefined) do in these assays?
CapD inh: inactive

How did N#CC(=C1CCCCC1)c1nc2ccccc2s1 do in these assays?
CapD inh: inactive

Results for O=c1[nH]cnc2c1sc(=S)n2-c1ccccc1 ?
CapD inh: -5.4!

How did O=c1[nH]c(-c2ccc(F)cc2)nc2c1sc(=S)n2-c1ccccc1 do in these assays?
CapD inh: inactive

Results for Cc1cc(=O)n(CCc2ccccc2)c(O)c1C#N ?
CapD inh: inactive

How did O=C1c2ccccc2CCC1C1(O)C(=O)Nc2ccc(Br)cc21 (centres undefined) do in these assays?
CapD inh: inactive

What do the screens show for `CCOC(=O)c1sc(NC(=O)c2ccc(C)c(S(=O)(=O)N3CCCCC3)c2)c(C(=O)OCC)c1C`?
CapD inh: inactive

Results for COc1ccc(C2=NN(C(=O)CSc3nnc(CNC(=O)c4cccc(OC)c4)n3C)C(c3ccc(C)cc3)C2)cc1 (centres undefined) ?
CapD inh: inactive

What do the screens show for `CCOC(=O)c1cccc(O)c1O`?
CapD inh: -2.7

Results for O=C(N/N=C/c1ccccc1Sc1ccc(Cl)cc1)c1ccc2ccccc2c1 ?
CapD inh: inactive

Results for CCNc1ccc([N+](=O)[O-])cc1 ?
CapD inh: -4.5

How did O=C(Cn1cc(S(=O)(=O)N2CCN(c3ccccc3F)CC2)c2ccccc2c1=O)Nc1ccc(Cl)cn1 do in these assays?
CapD inh: inactive

What do the screens show for `CCOC(=O)c1ccccc1S(N)(=O)=O`?
CapD inh: inactive

How did COc1ccc(S(=O)(=O)N(C)c2ccc(C(N)=O)cc2)cc1OC do in these assays?
CapD inh: inactive

Results for Cc1nn(CC(=O)NCc2ccc3c(c2)OCO3)c(=O)c2c1sc1ccccc12 ?
CapD inh: inactive

How did O=C1C(=O)N(c2ccc(F)cc2)C(c2ccc(F)cc2)/C1=C(/O)c1ccccc1 (centres undefined) do in these assays?
CapD inh: inactive

How did CNC(=O)c1ccc(/C=C2/Sc3ccccc3NC2=O)cc1 do in these assays?
CapD inh: inactive

How did COc1ccc(-c2ccnc3nc(N4CCN(c5ccccc5)CC4)nn23)cc1 do in these assays?
CapD inh: inactive

What do the screens show for `O=C(O)CN1C(=O)/C(=C\c2cc([N+](=O)[O-])cc(Br)c2O)SC1=S`?
CapD inh: -7.9

How did O=C(Cn1c(C(F)(F)F)nc2ccccc21)NCCN1CCOCC1 do in these assays?
CapD inh: inactive

What do the screens show for `CCc1ccc(N2C(=O)/C(=C/c3cccn3C(C)(C)C)C(=O)NC2=S)cc1`?
CapD inh: inactive

What do the screens show for `CC(=O)Nc1ccc([N+](=O)[O-])cc1`?
CapD inh: inactive

How did CC1C/C(=C\C=C\N(C)C)C(=O)/C(=C/C=C/N(C)C)C1 (centres undefined) do in these assays?
CapD inh: inactive

What do the screens show for `O=C(Nc1ccc(Sc2ccc(F)cc2)cc1)c1cccc(C(F)(F)F)c1`?
CapD inh: inactive

Results for O=C(N=Nc1c(O)[nH]c2ccccc12)C(O)c1ccccc1 (centres undefined) ?
CapD inh: inactive

How did O=C(O)CN1C(=O)/C(=C\c2ccc(-c3ccc([N+](=O)[O-])cc3Cl)o2)SC1=S do in these assays?
CapD inh: inactive

How did Cc1nc2ccc(NC(=O)c3cccc(Br)c3)cc2s1 do in these assays?
CapD inh: inactive

What do the screens show for `Nc1ccc(-c2nnc(-c3ccco3)o2)cc1`?
CapD inh: inactive
